Tb PGK inh – inhibitors of T. brucei phosphoglycerate kinase | actives 0.043% (n = 380,000) | Potency, µM (top dose mostly 57.5 µM), most hits filed as inhibitors | PGK/GAPDH coupled, Kinase-Glo luminescence, 60 min | AID 602233 | P07378; note: nearly all actives have a fitted effect of over 60% in size
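Luminescent ATP detection (Kinase-Glo Plus) follows a 60-minute room-temperature incubation, with wells lacking PGK as controls. Buffer: 100 mM TEA (pH 7.6), 5 mM MgCl2, 0.01% Tween-20. Coupling enzyme GAPDH (100 nM final) supplies unstable 1,3-BPG in-well.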
GCN5L2 inh – blocks human GCN5L2 histone acetyltransferase; Q92830; GCN5L2 HAT assay, ThioGlo1 CoA-SH fluorescence; Potency, µM (series often up to 58.9 µM), actives largely listed as inhibitors; actives 0.21% (n = 390,000); AID 504327
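Enzyme at 20nM final was mixed with library compounds for 15 min at room temperature. Peptide H3(1-25) at 75uM, acetyl-CoA at 70uM and ThioGlo1 at 50uM were then added. Plates were read immediately and after 20 min (Ex340nm/Em540nm).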
KCNH2 3.1 inh – blocks the human KCNH2 3.1 channel isoform. U2OS KCNH2 3.1, thallium flux FluxOr; stronger effect = lower value. activity change, % (tested at about 1.8 µM). actives 0.95% (n = 340,000);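 active = maximum activity change below -70%; inconclusive = maximum activity change from -70% to -50%; inactive = maximum activity change above -50%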;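 note: thallium influx rate constant from kinetic fluorescence after stimulation buffer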
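U2OS cells transduced with KCNH2 3.1 mutant virus (1.77 x 10^8 /mL, 4 h), plated overnight at 37 C, loaded 45 min with FluxOr dye plus Red40 quencher. Thallium flux rate constant from kinetic reads after stimulation buffer, normalised to controls.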
Pin1 inhibitor – human Pin1 inhibition; actives 0.009% (n = 390,000); Q13526; Potency, µM (series often up to 115 µM), hits mostly inhibitors; Pin1 FP peptide displacement, HiFluor488, 10 min; active = well fitted inhibition curve with a large enough effect in the polarisation, with a control signal flat, not every such curve was filed as active; inconclusive = small, poorly fitted or top-dose-only effect, or effect the other way, or a change in a side signal; inactive = no such curve, though single readings can be large or run the other way; the % refers to the polarisation
Target sequence (Q13526 whole entry, looked up): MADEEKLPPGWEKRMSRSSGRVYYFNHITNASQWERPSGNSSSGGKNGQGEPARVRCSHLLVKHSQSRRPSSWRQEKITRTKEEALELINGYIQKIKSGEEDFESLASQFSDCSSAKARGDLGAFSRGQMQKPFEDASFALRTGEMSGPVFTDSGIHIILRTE
hERG WT inh – blocks the wildtype human KCNH2 potassium channel; actives 0.37% (n = 340,000); Q12809; U2OS, BacMam KCNH2, thallium flux FluxOr; stronger effect = lower value; activity change, % at 1.84 µM;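 active = maximum activity change below -70%; inconclusive = maximum activity change between -70% and -50%; inactive = maximum activity change above -50%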
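U2OS cells were transduced with wild-type KCNH2 virus (2.03 x 10^8 / mL) for 4 h at room temperature, then cultured overnight at 37 C. Thallium flux was read with FluxOr dye. Rate constants were normalized to DMSO controls.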
RGS4 inhibitor – human RGS4 inhibition | P49798 | Transcreener GDP fluorescence polarization, RGS4-accelerated GTP hydrolysis | Potency, µM (highest dose often 114 µM), hits mostly inhibitors | actives 0.039% (n = 390,000) | AID 504845; note: nearly all actives have a fitted effect of over 75% in size
Target sequence (P49798 whole entry, looked up): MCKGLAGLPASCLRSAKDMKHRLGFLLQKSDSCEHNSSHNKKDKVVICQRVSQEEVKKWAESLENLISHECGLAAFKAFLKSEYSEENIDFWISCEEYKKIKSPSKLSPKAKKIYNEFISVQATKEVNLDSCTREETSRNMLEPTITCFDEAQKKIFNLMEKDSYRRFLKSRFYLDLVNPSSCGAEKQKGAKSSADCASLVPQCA
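MLSMR compounds (23 nl, pin-transferred) preincubated 10 min at room temperature with a 500nM (2x) first reagent, then RGS4 at 900nM (2x) plus Transcreener GDP mix added; fluorescence polarization (620/688 nm) read before and after 90 min at 30 °C.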
Numbers stand for hits; – = inactive; ? = inconclusive; · = no result shown; [ ] = remark or other dose. In the library only some 1.2% were active in any assay of this set; here they are far more common. Unless noted, calls come from the whole dose curve; as a rule, active = well fitted curve in the direction sought with a large enough effect; inconclusive = small, poorly fitted or top-dose-only effect, or another doubt; inactive = no such curve, though single readings can be large; an effect the other way counts as inactive or inconclusive.

SMILES	Tb PGK inh	GCN5L2 inh	KCNH2 3.1 inh	Pin1 inhibitor	hERG WT inh	RGS4 inhibitor
CCOc1ccc(C(=O)Nc2cc(-c3nc4ccccc4[nH]3)ccc2Cl)cc1[N+](=O)[O-]	–	–	-70.4	–	–	?
COc1ccc(-c2c(-c3cc(OC)cc(OC)c3)n(C)c3ccc(-c4cnc(N)nc4)cc23)cc1	–	–	–	–	–	–
Cc1ccc(C(c2nnnn2C2CCCCC2)N2CCN3CCCC3C2)cc1 (configuration not stated)	–	0.891µM	–	–	–	–
Cc1ccc(NC(=O)c2cnn(-c3ccc(C)c(C)c3)c2C2CCN(C(=O)OC(C)(C)C)CC2)c(C)c1	–	–	·	–	·	–
O=C1CCN(CCc2ccccc2)CCN1[C@H](COc1ccccc1)Cc1ccccc1	–	–	-100.3	–	-256.8	–
O=C(NCCCN1CCCCC1)c1cc(Sc2ccc(Cl)cc2)nc2ccccc12	–	–	·	–	·	–
CN1CCN(c2ccc(NC(=O)c3ccc(Br)o3)cc2)CC1	–	–	–	–	–	–
O=C(NCc1nc2ccccc2[nH]1)C1=C[C@@H](c2ccc(Br)cc2)C[C@@H](OCc2ccc(CO)cc2)O1	–	–	-97.4	–	–	–
COc1ccc(N2CCN(CCCn3ccc(NC(=O)OCc4ccccc4)nc3=O)CC2)cc1	–	·	?	·	–	·
CCCc1nc(N)sc1C(=O)OCC	–	0.891µM	–	–	–	–
COc1ccc(Oc2ncc3nc(-c4cccc(C#N)c4)c(=O)n(C)c3n2)cc1	·	–	·	·	·	·
COc1ccc(CN2CCC(n3nccc3NC(=O)C3CCCC3)CC2)cc1	–	?	–	–	–	–
O=C(OC1Cc2c(O)cc(O)cc2OC1c1cc(O)c(O)c(O)c1-c1c(C2Oc3cc(O)cc(O)c3CC2OC(=O)c2cc(O)c(O)c(O)c2)cc(O)c(O)c1O)c1cc(O)c(O)c(O)c1 (configuration not stated)	·	14.1µM	·	·	·	·
O=C1c2ccccc2C(=O)N1c1cccc(N2C(=O)c3ccccc3C2=O)n1	·	·	·	–	·	–
COc1cccc(CNc2sc3c(c2C(=O)Nc2ccc(OC)cc2OC)CCC3)c1	–	–	·	–	·	?
O=C(CCN1C(=O)c2ccccc2S1(=O)=O)Nc1ccc(Cl)cc1	–	–	-84	–	–	–
Cc1ccc(NC(=O)C(C)NS(=O)(=O)c2ccc(F)cc2)cc1C (configuration not stated)	–	–	–	–	–	–
O=C(Nc1ccc(Oc2ccccc2)cc1)C1CCN(c2c3c(nc4ncnn24)CCC3)CC1	–	–	-98.5	–	–	–
O=C(NC(=S)NCc1ccccc1)c1cccnc1	–	–	–	–	-78	–
Clc1ccc(N=c2ssnc2Cl)nc1	–	–	–	–	–	–
CCOc1ccccc1NC(=O)c1ccc(OCC)c([N+](=O)[O-])c1	–	–	–	–	–	–
COc1ccc(/C=N\NC(=O)c2ccccc2)cc1COc1ccc(F)cc1	–	–	–	–	–	–
Cc1c(CC(=O)N2CCN(C(=O)C3COc4ccccc4O3)CC2)c(=O)oc2cc(O)ccc12 (configuration not stated)	–	28µM	–	–	–	–
O=c1ccn([C@@H]2O[C@H](COP(=O)(O)O)[C@@H](O)[C@H]2O)c(=O)[nH]1	·	–	·	·	·	38µM
O=C(c1cccc(F)c1)N1CCC2(CC1)CN(c1ccccn1)C2	·	–	·	·	·	·
SMILES	Tb PGK inh	GCN5L2 inh	KCNH2 3.1 inh	Pin1 inhibitor	hERG WT inh	RGS4 inhibitor
CCOc1ccc(N(CC(=O)NC2CCCCC2)C(=O)CCC(=O)Nc2nccs2)cc1	–	–	-90.8	–	–	–
Cc1cccc(-c2nc3c4ccccc4nc(N4CCN(c5cc(C)ccc5C)CC4)n3n2)c1	–	–	·	–	·	–
O=[N+]([O-])c1ccccc1N/N=C/c1ccccc1	–	–	-82.7	–	–	–
CCOC(=O)c1cn(CC(=O)Nc2ccc(CC)cc2)nn1	–	–	–	–	-208	–
Cc1ccc2oc(=O)cc(CN3CCN(C/C=C/c4ccccc4)CC3)c2c1	–	–	-102.0	–	–	–
Cc1ccc(C(=O)N/C(=C\c2ccc(-c3ccccc3[N+](=O)[O-])o2)C(=O)NCCCN(C)C)cc1	–	–	–	?	–	–
CSc1ccc(CN2CCC(Cc3ccccc3)CC2)cc1	–	–	?	–	–	–
CC(=O)Nc1ccc(OCC(O)CN2CCN(c3cc(Cl)ccc3C)CC2)cc1 (configuration not stated)	–	–	–	–	–	–
CC(C)(C)c1nc2scc(-c3ccc(Cl)cc3)c2c(=O)o1	–	–	-81.7	–	–	–
Cc1cc(NS(=O)(=O)c2cn(C)nc2C)no1	–	–	–	–	-135.1	–
CCOC(=O)C1(Cc2cccc(OC)c2)CCN(Cc2ccc(OC)c(OC)c2)CC1	–	–	-70	–	–	–
O=C(CN1CCCCCC1)Nc1ccc(Oc2ccccc2)cc1	–	–	-96	–	–	–
COc1cc(OC)c2c(C)cc(=O)oc2c1C(CCN1CCN(c2ccccc2)CC1)c1ccc2c(c1)OCO2 (configuration not stated)	–	–	-102.8	–	-91.6	–
CCOc1ccc(C(=O)Nc2ccc(NC(=O)c3cccs3)cc2)cc1[N+](=O)[O-]	–	–	-99	–	-81	–
CCn1cc(/C=C(\NC(=O)c2ccccc2Cl)C(=O)N2CCN(C)CC2)c2ccccc21	–	3.16µM	–	–	–	–
COc1ccccc1OCCN(C#N)c1nc(N(C)C)nc(N(C)C)n1	–	–	-84	–	–	–
COc1ccc(/C=C/C(=O)OCCC(C)C)cc1	·	–	·	·	·	·
COc1ccc(NC(=O)CSc2nnc3c(n2)[nH]c2ccc(S(=O)(=O)N(C)C)cc23)c(OC)c1	·	·	·	–	·	–
COC(=O)C(NS(=O)(=O)CCl)C(C)C (configuration not stated)	·	·	·	–	·	–
Cc1cccc(-c2nc(CN3CCCC(C(=O)NC4CCC(C)CC4)C3)c(C)o2)c1 (configuration not stated)	–	–	–	–	–	–
Cc1cc(C)c2c(=O)n(CC(=O)NCCCN3CCOCC3)sc2n1	–	17.8µM	–	–	–	–
O=C(CSc1ncc(S(=O)(=O)c2ccc(Cl)cc2)c(=O)[nH]1)Nc1cccc(C(F)(F)F)c1	–	–	·	?	·	–
O=C(O)C1=CC(=C(c2ccc(O)c(C(=O)O)c2)c2ccc(O)c(C(=O)O)c2)C=CC1=O	·	0.316µM	·	·	·	10.6µM

Compound activity deposited in PubChem by National Center for Advancing Translational Sciences (NCATS).
